Screening results from PubChem.
Many of the other results were omitted from the sample, so hits are more common in it than they were.
LDHA inh: inhibitors of human lactate dehydrogenase A | P00338 | purified LDHA, NADH/diaphorase-resazurin fluorescence; hits give low values | activity change, % (values are at about 110 or 230 µM) | 480,000 tested, 0.15% active | AID 1347041; in the data active = activity change below about -30%; inconclusive = mostly about -25% to -30%;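 note: plate controls were DMSO wells for no effect and wells without enzyme for full effect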
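Resorufin fluorescence (ex540/em590), read at 0 and 20 min after diaphorase/resazurin addition, reports the NADH left after a 5 min room-temperature reaction of 2 nM human LDH5 with 0.06 mM NADH and 0.2 mM pyruvate.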
ASM inhibitor: inhibitors of human secretory acid sphingomyelinase | P17405 | placental ASM, HMU-PC fluorogenic substrate, 60 min | Potency, µM (top dose mostly 57.5 µM), for inactives: at the highest dose activity change, negative = inhibition, usual class: inhibitors | 340,000 tested, 0.006% active | AID 504937; note: potency is the fitted concentration of half-maximal effect
Target sequence (P17405 47-631 limits assumed): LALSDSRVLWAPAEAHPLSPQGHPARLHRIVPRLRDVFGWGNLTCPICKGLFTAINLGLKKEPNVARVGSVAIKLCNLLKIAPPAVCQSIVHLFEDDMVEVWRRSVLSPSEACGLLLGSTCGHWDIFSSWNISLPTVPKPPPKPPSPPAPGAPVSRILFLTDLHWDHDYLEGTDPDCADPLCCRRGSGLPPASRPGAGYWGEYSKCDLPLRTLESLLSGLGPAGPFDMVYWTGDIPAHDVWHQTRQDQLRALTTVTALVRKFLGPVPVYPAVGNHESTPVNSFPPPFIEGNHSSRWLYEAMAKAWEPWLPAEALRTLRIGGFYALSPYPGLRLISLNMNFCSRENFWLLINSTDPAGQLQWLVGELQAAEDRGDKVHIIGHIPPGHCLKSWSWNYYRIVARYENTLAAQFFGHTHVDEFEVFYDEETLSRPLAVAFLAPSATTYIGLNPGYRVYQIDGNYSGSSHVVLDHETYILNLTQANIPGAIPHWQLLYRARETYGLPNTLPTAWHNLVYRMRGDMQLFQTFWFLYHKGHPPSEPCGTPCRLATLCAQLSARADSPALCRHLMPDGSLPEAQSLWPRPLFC
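Human placenta-derived ASM enzyme was preincubated with compound for 10 minutes at room temperature, then given fluorogenic substrate HMU-PC0 (9 uM final) for 60 minutes at 37 °C; a pH 10 stop preceded fluorescence reading at Ex 386/Em 447 nm.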
Mito fusion act: inhibitors of mitochondrial division or activators of mitochondrial fusion; 320,000 tested, 0.23% active; S. cerevisiae fusion-defective mutant growth rescue, CellTiterGlo 48 h; Potency, µM (doses to about 46.1 µM), for inactives: top-dose growth rescue (activation), usual class: activators; note: potency is the fitted concentration of half-maximal effect; % of control where 0% means no effect; nearly all actives have a fitted effect of over 45% in size
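Read-out: ATP-based luminescence (CellTiterGlo, 10 min ambient) reporting growth of fusion-defective ts yeast after 48 hours at 37C on glycerol/ethanol YPEG medium in the presence of compound.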
RGS4 inh: blocks human RGS4-accelerated GTP hydrolysis. AID 504845. 390,000 tested, 0.039% active. Transcreener GDP fluorescence polarization, RGS4-accelerated GTP hydrolysis. Potency, µM (series often up to 114 µM), for the others: at the top dose activity change, negative = inhibition, usual class: inhibitors; note: potency is the fitted concentration of half-maximal effect; % is set by controls: 0 for no effect and ±100 for the full control effect; nearly all actives have a fitted effect of over 75% in size
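MLSMR compounds (23 nl, pin-transferred) preincubated 10 min at room temperature with a 500nM (2x) first reagent, then RGS4 at 900nM (2x) plus Transcreener GDP mix added; fluorescence polarization (620/688 nm) read before and after 90 min at 30 °C.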
IDH1 R132H inh: blocks human mutant IDH1 R132H enzyme. O75874. IDH1-R132H enzyme, NADPH consumption, diaphorase/resazurin fluorescence. Potency, µM (series often up to 76.6 µM), for inactives: at the top dose activity change, negative = inhibition, actives largely listed as inhibitors. 390,000 tested, 0.093% active; note: potency is the fitted concentration of half-maximal effect; % is set by controls: 0 for no effect and ±100 for the full control effect; nearly all actives have a fitted effect of over 65% in size
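IDH1-R132H (0.5 ug/mL) preincubated 30 min with compound, then NADPH (0.016 mM) and alpha-KG (2 mM) added; 80 min at RT, pH 7.5. Remaining NADPH coupled via diaphorase/resazurin to fluorescence (540/590 nm); concentration-response curves normalized to no-enzyme control.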
ClpP mod: qHTS Assay for Activators of ClpP; AID 651965, 2013; Potency, µM (titrated, usually from 57.5 µM), inactives show at the top dose activity change, negative = active; 340,000 tested, 1.9% active; ATP-dependent Clp protease proteolytic subunit (Bacillus subtilis (strain 168)), P80244; purified B. subtilis ClpP, FRET peptide cleavage, 20 min; active = well fitted falling curve with a large enough effect; inconclusive = small, poorly fitted or top-dose-only effect; inactive = no such curve, though single readings can be large or run the other way; note: potency is the fitted concentration of half-maximal effect; the source files actives as falling curves though it sought activators and does not explain the sign; nearly all actives have a fitted effect of over 65% in size
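Buffer: 100 mM Tris/HCl pH8, 100 mM KCl, 0.05% low protease BSA, 2.5% glycerol, 0.01% Tween-20. ClpP 10 microg/mL final; 20 min RT; delta FRET normalized to ADEP and DMSO controls.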
* = called active by the depositor; i = inactive; ? = inconclusive; . = no result given; [ ] = remark or other dose. Unless noted, calls come from the whole dose curve; as a rule, active = well fitted curve in the direction sought with a large enough effect; inconclusive = small, poorly fitted or top-dose-only effect, or another doubt; inactive = no such curve, though single readings can be large; an effect the other way counts as inactive or inconclusive.

SMILES	LDHA inh	ASM inhibitor	Mito fusion act	RGS4 inh	IDH1 R132H inh	ClpP mod
FC(F)(F)c1nc2ccccc2n2c(-c3ccc(Cl)cc3)nnc12	-1	5%	5%	-23%	-1%	13µM*
N#Cc1cc(-c2cccc(Cl)c2)c[nH]c1=O	-2	21%	0%	-7%	-7%	22µM*
Cc1ccc(Cn2ccc(NC(=O)CCSc3nc(-c4ccco4)cc(C(F)(F)F)n3)n2)cc1	-1	-1%	4%	-14%	8%	-3%
CC(=O)N1CCC2(CC1)C/C(=N\NC(=S)Nc1ccccc1F)c1cc(O)ccc1O2	-4	60%	-5%	14%	2%	25µM*
COc1cc(C=C(c2nc3ccccc3s2)c2nc3ccccc3s2)cc(OC)c1O	25	-3%	18µM*	-45%	6%	-1%
CCOC(=O)c1cc2c(=O)n3ccccc3nc2n(Cc2ccco2)c1=NC(=O)c1ccccc1Br	4	.	.	-46%	?	4%
COc1ccc2c(c1)c1ncn(CCN3CCCC3)c(=O)c1n2C	1	106%	2%	4%	-1%	32µM*
COC(=O)Cn1c(=O)c2c(nc3n2CCCN3Cc2ccccc2)n(C)c1=O	0	18%	6.3µM*	?	9%	.
CN1CCN(c2ccc(NC(=O)c3ccc(-c4ccc(Br)cc4)o3)cc2)CC1	-4	-29%	-2%	17%	-5%	.
Cc1ccc(NC(=O)C2CCN(c3nc(C)nc4oc(C)c(C)c34)CC2)c(Cl)c1	5	.	.	.	.	.
O=C(/C=C/c1ccc2ccccc2c1)c1ccccc1	-1	.	.	.	.	.
Clc1ccccc1-c1nnc2sc(-c3ccncc3)nn12	-4	-5%	1%	?	-10%	-1%
Fc1ccc(-n2c(-c3ccco3)nc3nc4ccccc4nc32)cc1	-3	i	5%	-8%	8%	?
CC(Oc1ccc(F)cc1)C(=O)Nc1ccc2nsnc2c1 (stereo not given)	20	.	.	.	.	.
COc1ccc(CC(=O)Nc2ccc(-c3cn4ccccc4n3)cc2)cc1	-5	-1%	4%	13%	3%	28µM*
COc1ccc2[nH]c(-c3ccccc3)c(CCNC(C)=O)c2c1	.	.	.	-122%[56.9 µM]	.	.
Cc1cc(C)nc(N2CCC(C(=O)NCc3ccco3)CC2)n1	-8	4%	-7%	-8%	3%	16µM*
Cc1ccc(CNC(=O)C2CCN(C(=O)c3ccc(-n4ccc5ccccc54)s3)CC2)cc1	-4	.	.	-6%	-12%	?
COc1ccc2nc(SCC(=O)O)nc(C)c2c1	-3	233%	6%	14%	2%	28µM*
COc1ccccc1NC(=O)c1ccc(NC(=O)c2nn(C)c(=O)c3ccccc23)cc1	-1	.	.	.	.	.
O=C(NCCNc1ncccc1C(F)(F)F)Nc1ccccc1F	9	.	.	.	.	.
CC1CCN(c2nc3c(S(=O)(=O)c4cccc(Cl)c4)nnn3c3ccsc23)CC1	3	.	.	8%	1%	22µM*
Cc1cc(C)nc(SCC(=O)c2ccc([N+](=O)[O-])cc2)n1	-5	-3%	4%	?	7%	-4%
C=CCn1c(SCC(=O)N2CCc3ccccc3C2)nc2sc(C)c(C)c2c1=O	3	-6%	13µM*	-17%	-1%	-1%
COC(=O)Cc1[nH]nc2c1C(c1cccc(OC)c1OC)C(C#N)=C(N)O2 (stereo not given)	-2	-1%	-3%	9%[11.4 µM]	-7%	28µM*
N#Cc1nc(-c2ccc(OCc3ccc(Cl)cc3)cc2)oc1NCc1cccnc1	-3	4%	-3%	9%	0%	28µM*
COc1ccc(C(=O)Nc2ccnn2Cc2ccco2)cc1S(=O)(=O)N1CCCC1	-8	.	.	.	.	.
O=C1CC(C(=O)N2CCN(c3ccccn3)CC2)CN1Cc1ccccc1Cl (stereo not given)	1	.	0%	16%	-1%	32µM*
